In the library only some 19% were active in any assay of this set; here they are far more common.
IL1B secr inh = qHTS for Inhibitors of Inflammasome Signaling: IL-1-beta AlphaLISA Primary Screen; THP-1 LPS/ATP IL-1B secretion, AlphaLISA, 16 h; stronger effect = lower value; activity change, % at 57.5 µM; 4.7% of 360,000 active; in the data active means activity change below about -50%; inconclusive means mostly about -30% to -49%
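THP-1 cells pretreated 1 hr with compounds (up to 57.5 uM final), then stimulated with LPS (250 ng/mL final) plus ATP (1.25 mM final); secreted IL-1B measured by AlphaLISA after 16 hr, decreased signal indicating inhibition.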
HT1080 IDH1KD tx = qHTS for induction of synthetic lethality in tumor cells producing 2HG: qHTS for the HT-1080-IDH1KD cell line; 2% of 360,000 active; Potency, µM (titrated, usually from 46.1 µM), actives largely listed as cytotoxic; HT-1080 IDH1 knockdown viability, ATP luminescence, 48 h
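IDH1KD HT-1080 cells, 750/well, RPMI + 5% FBS; compound pinned after 2 h settling; 48 h, 37 °C; CellTiter-Glo luminescence; % activity normalised to DMSO and no-cell wells; curves fitted, classed by r2 and efficacy.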
uPA surface inh = qHTS for Inhibitors of Cell Surface uPA Generation; cell surface uPA generation assay, qHTS; Potency, µM (series often up to 38.3 µM), hits mostly inhibitors; 0.31% of 330,000 active; AID 540303, 2011; active means well fitted inhibition curve with a large enough effect; inconclusive means small, poorly fitted or top-dose-only effect; inactive means no such curve, though single readings can be large or run the other way; tested in mouse RAW 264.7 cells; further: nearly all actives have a fitted effect of over 55% in size
HT1080-NT tox = qHTS for induction of synthetic lethality in tumor cells producing 2HG: qHTS for the HT-1080-NT fibrosarcoma cell line; AID 686970, 2013; 1.6% of 360,000 active; Potency, µM (doses to about 46.1 µM), usual class: cytotoxic; HT-1080-NT fibrosarcoma viability, CellTiter-Glo ATP luminescence, 48 h;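 further: NT is the 2HG producing partner of a matched IDH1 knockdown line; nearly all actives have a fitted effect of over 55% in size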
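Toxicity toward the 2HG-producing NT line was scored as %Activity, normalised to DMSO and no-cell wells, from CellTiter-Glo luminescence after 48 hours' treatment.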
DT40 TDP1 no CPT = qHTS for Inhibitors of human tyrosyl-DNA phosphodiesterase 1 (TDP1): qHTS in cells in absence of CPT. DT40 Tdp1-/- hTDP1 cells, no CPT, ATP luminescence, 48 h. Potency, µM (series often up to 46.2 µM), most hits filed as inhibitors. 15% of 420,000 active. AID 686978, 2013; further: nearly all actives have a fitted effect of over 55% in size
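Compound effects on proliferation are scored in DT40 Tdp1-/-;hTDP1 cells in the absence of CPT. ATP levels (CellTiter-Glo luminescence) are recorded after a ≥48 hr, 37 °C incubation.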
TDP1 cell CPT = qHTS for Inhibitors of human tyrosyl-DNA phosphodiesterase 1 (TDP1): qHTS in cells in presence of CPT. chicken DT40 Tdp1-/-;hTDP1 cells + 20 nM CPT, ATP luminescence, 48 h. Potency, µM (series often up to 46.2 µM), hits mostly inhibitors. 12% of 420,000 active. AID 686979, 2013; further: nearly all actives have a fitted effect of over 55% in size
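Chicken DT40 Tdp1-/- cells stably complemented with human TDP1 were seeded at 400 cells/well in medium containing 20 nM camptothecin, exposed to pin-transferred compounds, and grown at 37 °C for at least 48 hr. Viability was read as ATP luminescence.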
Large screens that a line does not name were inactive. Unless noted, the call rests on the fitted dose curve; in most records, active means well fitted curve in the direction sought with a large enough effect; inconclusive means small, poorly fitted or top-dose-only effect, or another doubt; inactive means no such curve, though single readings can be large; an effect the other way counts as inactive or inconclusive.

CSc1ccc(CN2CCC(C(=O)NCc3ccc(C)cc3)CC2)cc1	TDP1 cell CPT inconclusive
CCc1cccc(OCC2Cn3c(nc4c3c(=O)[nH]c(=O)n4C)O2)c1 (configuration not stated)	DT40 TDP1 no CPT inconclusive, TDP1 cell CPT 8.2µM
COc1ccc(Br)cc1/C=C/C(=O)NC(=S)Nc1ccc(CN2CCOCC2)cc1	uPA surface inh inconclusive, DT40 TDP1 no CPT 16µM, TDP1 cell CPT 16µM
Cc1nc2ccc(NC(=O)N3CCOCC3)cc2nc1C	none
COc1cccc(C(C(=O)NCC2CCCO2)N(C(=O)Cn2nnc3ccccc32)c2ccc(NC(C)=O)cc2)c1 (configuration not stated)	IL1B secr inh -63
O=C(NCc1ccccc1)/C(=C\c1cccc([N+](=O)[O-])c1)NC(=O)c1ccco1	none (no result: uPA surface inh)
Oc1ccc(C[C@H]2CNCCN2CCC23CC4CC(CC(C4)C2)C3)cc1	IL1B secr inh inconclusive, HT1080 IDH1KD tx inconclusive, HT1080-NT tox 16µM, DT40 TDP1 no CPT 16µM, TDP1 cell CPT 18µM
C[C@H](CO)N1C[C@H](C)[C@@H](CN(C)Cc2ccc(C(F)(F)F)cc2)OCc2cnnn2CCCC1=O	DT40 TDP1 no CPT inconclusive, TDP1 cell CPT 26µM (no result: uPA surface inh)
COc1ccccc1N1CCN(C(=O)c2ccc(Cn3c(=S)[nH]c4cc5c(cc4c3=O)OCO5)cc2)CC1	DT40 TDP1 no CPT inconclusive, TDP1 cell CPT inconclusive
C[C@H](NC(=O)c1nc[nH]c1C(=O)NCc1ccc(CNC(=O)OC(C)(C)C)cc1)C(=O)OCc1ccccc1	DT40 TDP1 no CPT 16.4µM, TDP1 cell CPT 20.6µM
Cc1cc2nc(N3CCCN(Cc4cccn4-c4ncccn4)CC3)nc(C)c2cc1C	DT40 TDP1 no CPT 16µM (no result: IL1B secr inh, HT1080 IDH1KD tx, uPA surface inh, HT1080-NT tox)
COc1ccc(S(=O)(=O)NCCc2ccccc2)cc1	none
C(=C1c2ccccc2-c2ccccc21)c1ccccn1	HT1080 IDH1KD tx inconclusive, DT40 TDP1 no CPT 13µM, TDP1 cell CPT inconclusive
CN(C)c1ccc(/C=C2\c3ccccc3-c3ccc(N(C)C)cc32)cc1	DT40 TDP1 no CPT inconclusive (no result: IL1B secr inh, HT1080 IDH1KD tx, uPA surface inh, HT1080-NT tox)
CCOC(=O)c1ccc(N2C(=O)CC(N3CCCC(C)C3)C2=O)cc1 (configuration not stated)	DT40 TDP1 no CPT inconclusive, TDP1 cell CPT 13µM (no result: uPA surface inh)
Cc1csc(NC(=O)Cc2ccc(F)cc2)n1	none
CNS(=O)(=O)c1cccc(C(=O)OCC(=O)c2c(N)n(Cc3ccccc3)c(=O)n(C)c2=O)c1	DT40 TDP1 no CPT inconclusive, TDP1 cell CPT 15µM
CC(C)(C)C(c1nc2ccccc2[nH]1)n1c(-c2ccsc2)nc2ccccc21 (configuration not stated)	IL1B secr inh -52.6, HT1080 IDH1KD tx inconclusive, HT1080-NT tox inconclusive, DT40 TDP1 no CPT inconclusive, TDP1 cell CPT inconclusive (no result: uPA surface inh)
CCOc1cc(/C=C/c2ccc3cccc([N+](=O)[O-])c3n2)cc(Cl)c1O	DT40 TDP1 no CPT inconclusive, TDP1 cell CPT inconclusive

Screening results as filed in PubChem BioAssay.
